# Results reported in the supplement of paper PMC11001985.
# Values without a mark were called inactive.
# Compound: C#CCNC(=O)CCSSCCC(=O)NCCc1ccc(C=O)c(C=O)c1
# Experiment: lysine labeling ratio R10:1 (500 µM / 50 µM probe), SILAC-ABPP in living cells; higher = lower intrinsic lysine reactivity toward the probe, active = 2 or less
# Details: HeLa; probe concentrations 500 vs 50 µM
# Procedure, shortened: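 With forward and reverse label swaps, light and heavy SILAC HeLa cells, alive and in PBS at room temperature, were exposed to either 500 µM or 50 µM of an alkyne-tagged lysine probe bearing a disulfide link. After mixing, lysates were clicked to biotin-azide, cut with trypsin, pulled down on neutravidin, freed with DTT, alkylated and analysed on a TIMS-TOF Pro by LC-MS/MS. The per-lysine value R is the median over forward and reverse replicates of the filtered median high-probe/low-probe MS1 peptide ratio. It is capped at 20.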
# Chain of UniProt P30533 (P30533 whole entry): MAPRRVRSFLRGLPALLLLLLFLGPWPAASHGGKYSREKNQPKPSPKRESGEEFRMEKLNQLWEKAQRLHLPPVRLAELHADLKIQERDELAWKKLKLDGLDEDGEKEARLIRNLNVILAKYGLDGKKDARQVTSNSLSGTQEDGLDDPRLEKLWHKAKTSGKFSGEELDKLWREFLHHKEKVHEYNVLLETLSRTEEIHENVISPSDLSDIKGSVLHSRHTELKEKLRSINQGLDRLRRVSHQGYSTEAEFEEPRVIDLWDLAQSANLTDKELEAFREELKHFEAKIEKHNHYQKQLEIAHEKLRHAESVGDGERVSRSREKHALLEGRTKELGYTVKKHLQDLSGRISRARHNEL
# Chain of UniProt Q15149 (Q15149 whole entry): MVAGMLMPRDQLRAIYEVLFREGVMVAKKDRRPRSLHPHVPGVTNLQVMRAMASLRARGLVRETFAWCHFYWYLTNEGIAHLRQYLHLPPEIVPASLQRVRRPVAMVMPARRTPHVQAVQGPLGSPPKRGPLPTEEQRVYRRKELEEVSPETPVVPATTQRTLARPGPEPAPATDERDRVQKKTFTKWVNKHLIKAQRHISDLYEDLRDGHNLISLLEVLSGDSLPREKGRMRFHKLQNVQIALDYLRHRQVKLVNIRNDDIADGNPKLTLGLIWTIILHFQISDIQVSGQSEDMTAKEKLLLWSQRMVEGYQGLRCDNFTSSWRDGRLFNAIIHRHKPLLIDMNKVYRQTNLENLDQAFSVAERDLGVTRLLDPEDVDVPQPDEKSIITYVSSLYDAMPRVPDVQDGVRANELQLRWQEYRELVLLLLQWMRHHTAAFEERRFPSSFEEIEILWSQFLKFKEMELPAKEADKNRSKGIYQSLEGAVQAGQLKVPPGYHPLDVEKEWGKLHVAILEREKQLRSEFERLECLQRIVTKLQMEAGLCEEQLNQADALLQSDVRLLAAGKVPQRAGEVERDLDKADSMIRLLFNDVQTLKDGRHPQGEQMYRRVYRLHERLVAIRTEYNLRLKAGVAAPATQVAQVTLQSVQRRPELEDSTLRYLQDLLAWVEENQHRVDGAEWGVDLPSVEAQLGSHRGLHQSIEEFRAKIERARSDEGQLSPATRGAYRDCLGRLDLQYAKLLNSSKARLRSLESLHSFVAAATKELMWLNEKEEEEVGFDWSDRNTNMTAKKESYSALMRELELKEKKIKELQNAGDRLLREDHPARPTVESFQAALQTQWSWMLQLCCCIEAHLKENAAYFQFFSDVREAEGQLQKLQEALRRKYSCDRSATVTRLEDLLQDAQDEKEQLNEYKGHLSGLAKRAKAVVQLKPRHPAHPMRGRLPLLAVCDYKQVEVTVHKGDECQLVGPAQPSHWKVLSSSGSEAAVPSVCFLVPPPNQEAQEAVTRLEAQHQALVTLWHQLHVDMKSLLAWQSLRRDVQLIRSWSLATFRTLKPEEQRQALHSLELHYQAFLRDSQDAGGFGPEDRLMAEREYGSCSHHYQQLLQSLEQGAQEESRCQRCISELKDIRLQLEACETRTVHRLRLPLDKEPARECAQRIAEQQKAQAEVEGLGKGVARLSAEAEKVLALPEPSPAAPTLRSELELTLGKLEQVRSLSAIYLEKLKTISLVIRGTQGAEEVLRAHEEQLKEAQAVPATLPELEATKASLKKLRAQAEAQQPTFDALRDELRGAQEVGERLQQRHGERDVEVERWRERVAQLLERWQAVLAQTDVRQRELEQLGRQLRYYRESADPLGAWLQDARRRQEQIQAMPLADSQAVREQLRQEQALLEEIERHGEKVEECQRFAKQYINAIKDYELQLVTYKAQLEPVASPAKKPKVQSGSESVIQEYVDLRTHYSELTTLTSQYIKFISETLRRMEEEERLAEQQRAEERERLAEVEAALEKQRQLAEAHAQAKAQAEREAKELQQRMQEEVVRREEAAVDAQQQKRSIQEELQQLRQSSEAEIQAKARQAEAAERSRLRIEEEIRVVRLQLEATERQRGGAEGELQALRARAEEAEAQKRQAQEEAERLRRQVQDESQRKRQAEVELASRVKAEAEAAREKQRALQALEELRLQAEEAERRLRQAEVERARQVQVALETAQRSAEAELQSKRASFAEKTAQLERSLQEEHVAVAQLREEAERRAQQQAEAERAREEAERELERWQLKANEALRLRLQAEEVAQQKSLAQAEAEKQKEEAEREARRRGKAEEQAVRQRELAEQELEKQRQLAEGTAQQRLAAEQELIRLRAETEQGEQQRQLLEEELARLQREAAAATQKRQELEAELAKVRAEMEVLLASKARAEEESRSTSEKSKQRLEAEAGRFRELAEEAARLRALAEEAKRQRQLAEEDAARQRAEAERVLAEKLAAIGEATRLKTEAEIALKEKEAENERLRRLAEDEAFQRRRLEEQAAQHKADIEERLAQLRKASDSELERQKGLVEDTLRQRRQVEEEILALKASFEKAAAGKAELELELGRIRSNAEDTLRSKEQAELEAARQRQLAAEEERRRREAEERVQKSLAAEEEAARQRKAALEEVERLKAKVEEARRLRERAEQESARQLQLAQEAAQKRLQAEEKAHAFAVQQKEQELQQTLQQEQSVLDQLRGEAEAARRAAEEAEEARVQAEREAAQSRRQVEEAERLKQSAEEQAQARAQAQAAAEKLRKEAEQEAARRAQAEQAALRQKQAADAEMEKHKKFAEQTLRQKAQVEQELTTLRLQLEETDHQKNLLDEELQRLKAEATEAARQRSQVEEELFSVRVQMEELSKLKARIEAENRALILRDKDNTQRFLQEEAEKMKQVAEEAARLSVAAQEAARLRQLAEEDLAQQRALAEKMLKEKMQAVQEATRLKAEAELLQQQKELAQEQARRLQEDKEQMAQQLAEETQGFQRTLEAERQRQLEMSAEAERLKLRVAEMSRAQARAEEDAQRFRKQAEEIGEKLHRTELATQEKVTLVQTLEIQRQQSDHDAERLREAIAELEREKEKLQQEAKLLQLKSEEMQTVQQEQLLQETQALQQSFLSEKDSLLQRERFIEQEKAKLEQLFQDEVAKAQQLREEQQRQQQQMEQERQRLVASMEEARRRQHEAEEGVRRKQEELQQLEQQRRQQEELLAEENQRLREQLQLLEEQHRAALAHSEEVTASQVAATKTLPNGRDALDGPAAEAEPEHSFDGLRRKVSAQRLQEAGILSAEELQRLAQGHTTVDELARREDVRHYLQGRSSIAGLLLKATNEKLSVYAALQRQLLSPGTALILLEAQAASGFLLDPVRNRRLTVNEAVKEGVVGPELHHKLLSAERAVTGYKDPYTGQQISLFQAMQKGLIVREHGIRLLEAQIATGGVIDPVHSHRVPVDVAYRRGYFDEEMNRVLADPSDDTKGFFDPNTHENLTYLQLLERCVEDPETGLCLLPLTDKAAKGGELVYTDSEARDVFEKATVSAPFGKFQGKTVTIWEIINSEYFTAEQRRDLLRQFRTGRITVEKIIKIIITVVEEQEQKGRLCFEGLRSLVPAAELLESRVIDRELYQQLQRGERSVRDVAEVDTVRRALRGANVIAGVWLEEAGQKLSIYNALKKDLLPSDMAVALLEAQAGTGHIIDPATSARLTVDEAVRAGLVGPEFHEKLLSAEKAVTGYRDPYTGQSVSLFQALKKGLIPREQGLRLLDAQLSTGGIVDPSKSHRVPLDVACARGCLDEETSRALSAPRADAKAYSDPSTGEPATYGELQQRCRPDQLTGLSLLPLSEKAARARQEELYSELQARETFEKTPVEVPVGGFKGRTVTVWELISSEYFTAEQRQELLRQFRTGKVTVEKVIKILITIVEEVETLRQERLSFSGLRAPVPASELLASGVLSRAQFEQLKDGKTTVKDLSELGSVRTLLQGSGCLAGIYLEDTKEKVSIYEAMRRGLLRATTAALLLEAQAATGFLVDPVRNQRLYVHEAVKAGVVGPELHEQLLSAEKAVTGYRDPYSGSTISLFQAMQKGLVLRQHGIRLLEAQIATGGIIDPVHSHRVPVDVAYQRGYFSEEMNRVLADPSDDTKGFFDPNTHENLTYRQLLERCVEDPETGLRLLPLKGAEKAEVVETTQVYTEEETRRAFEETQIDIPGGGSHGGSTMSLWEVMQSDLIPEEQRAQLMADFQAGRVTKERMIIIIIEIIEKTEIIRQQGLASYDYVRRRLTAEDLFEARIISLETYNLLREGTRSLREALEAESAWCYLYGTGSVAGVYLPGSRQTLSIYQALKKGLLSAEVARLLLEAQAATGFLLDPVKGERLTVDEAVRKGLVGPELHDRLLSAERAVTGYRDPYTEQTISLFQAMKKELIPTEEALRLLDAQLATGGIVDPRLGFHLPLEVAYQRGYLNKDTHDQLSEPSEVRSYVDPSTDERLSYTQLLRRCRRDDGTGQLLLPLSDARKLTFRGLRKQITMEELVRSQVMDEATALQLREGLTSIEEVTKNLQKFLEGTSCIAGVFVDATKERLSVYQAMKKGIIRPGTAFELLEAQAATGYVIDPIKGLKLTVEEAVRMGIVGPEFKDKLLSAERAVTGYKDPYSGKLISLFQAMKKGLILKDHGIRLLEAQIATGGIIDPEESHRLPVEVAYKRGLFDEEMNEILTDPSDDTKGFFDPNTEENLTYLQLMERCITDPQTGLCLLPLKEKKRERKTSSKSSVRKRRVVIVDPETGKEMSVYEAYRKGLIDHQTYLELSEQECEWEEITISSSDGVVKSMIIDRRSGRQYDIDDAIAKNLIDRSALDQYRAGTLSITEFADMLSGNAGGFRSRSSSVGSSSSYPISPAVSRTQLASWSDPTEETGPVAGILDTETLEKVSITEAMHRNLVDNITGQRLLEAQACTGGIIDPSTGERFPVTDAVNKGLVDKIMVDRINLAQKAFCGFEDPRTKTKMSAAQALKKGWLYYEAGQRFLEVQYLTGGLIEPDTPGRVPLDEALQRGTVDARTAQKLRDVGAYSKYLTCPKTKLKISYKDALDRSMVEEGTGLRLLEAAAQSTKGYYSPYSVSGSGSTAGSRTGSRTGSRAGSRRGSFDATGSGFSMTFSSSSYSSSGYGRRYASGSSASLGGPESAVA
# Chain of UniProt P07737 (P07737 whole entry): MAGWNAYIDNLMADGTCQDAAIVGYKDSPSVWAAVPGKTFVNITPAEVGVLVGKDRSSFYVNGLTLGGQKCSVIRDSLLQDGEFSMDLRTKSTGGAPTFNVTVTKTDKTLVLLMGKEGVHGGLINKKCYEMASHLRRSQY
row,Target,lysine labeling ratio R10:1
1,CLSTN1 (lysine site: K322) (UniProt O94985),0.805 (active)
2,B2M (lysine site: K111) (UniProt P61769),15.6
3,FLNB (lysine site: K1425) (UniProt O75369),3.67
4,HSP90B1 (lysine site: K75) (UniProt P14625),1.47 (active)
5,UniProt P60660 (lysine site: K98),3.79
6,HSPD1 (lysine site: K369) (UniProt P10809),2.45
7,DSG2 (lysine site: K141) (UniProt Q14126),4.68
8,SCARB2 (lysine site: K129) (UniProt Q14108),5.93
9,CD109 (lysine site: K567) (UniProt Q6YHK3),3.37
10,PAICS (lysine site: K110) (UniProt P22234),3.11
11,UniProt Q15149 (lysine site: K567),14.2
12,PSMA1 (lysine site: K115) (UniProt P25786),4.28
13,LAMB1 (lysine site: K1757) (UniProt P07942),5.94
14,UniProt Q15149 (lysine site: K300),2.94
15,UniProt Q8WXI7 (lysine site: K13384),7.85
16,UniProt Q8N441 (lysine site: K30),3.03
17,VAPA (lysine site: K180) (UniProt Q9P0L0),1.96 (active)
18,ALDOA (lysine site: K14) (UniProt P04075),5.1
19,MYH9 (lysine site: K1389) (UniProt P35579),2.38
20,UniProt P62273 (lysine site: K33),1.51 (active)
21,CD58 (lysine site: K167) (UniProt P19256),2.06
22,S100A11 (lysine site: K55) (UniProt P31949),1.54 (active)
23,FAT1 (lysine site: K2553) (UniProt Q14517),2.67
24,FRAS1 (lysine site: K3093) (UniProt Q86XX4),3.29
25,TKT (lysine site: K310) (UniProt P29401),7.45
26,HEG1 (lysine site: K1075) (UniProt Q9ULI3),3.38

row,Target,lysine labeling ratio R10:1
1,DDX3X (lysine site: K66) (UniProt O00571),1.78 (active)
2,EZR (lysine site: K344) (UniProt P15311),7.1
3,PROCR (lysine site: K192) (UniProt Q9UNN8),2.15
4,TFRC (lysine site: K585) (UniProt P02786),4.53
5,RPL4 (lysine site: K182) (UniProt P36578),1.85 (active)
6,RBMX (lysine site: K63) (UniProt P38159),1.66 (active)
7,ITGA1 (lysine site: K259) (UniProt P56199),4.65
8,UniProt P62829 (lysine site: K75),4.96
9,SPTBN1 (lysine site: K832) (UniProt Q01082),2.42
10,DYNC1H1 (lysine site: K4406) (UniProt Q14204),3.65
11,UniProt Q8WXI7 (lysine site: K12623),3.22
12,SPTAN1 (lysine site: K1699) (UniProt Q13813),3.27
13,AHNAK (lysine site: K130) (UniProt Q09666),1.37 (active)
14,LRPAP1 (lysine site: K107) (UniProt P30533),1.78 (active)
15,UniProt Q15149 (lysine site: K4173),1.95 (active)
16,ITGA1 (lysine site: K546) (UniProt P56199),0.96 (active)
17,UGDH (lysine site: K107) (UniProt O60701),1.1 (active)
18,ITGA5 (lysine site: K910) (UniProt P08648),3.88
19,UniProt Q6ZMR3 (lysine site: K155),2.54
20,UniProt P62805 (lysine site: K92),7.01
21,TSPAN3 (lysine site: K110) (UniProt O60637),4.07
22,RUVBL2 (lysine site: K279) (UniProt Q9Y230),2.65
23,HNRNPA2B1 (lysine site: K173) (UniProt P22626),7.67
24,FLNA (lysine site: K1071) (UniProt P21333),3.76
25,UniProt Q15149 (lysine site: K1552),2.31
26,UniProt P25705 (lysine site: K161),3.49

row,Target,lysine labeling ratio R10:1
1,CDH13 (lysine site: K161) (UniProt P55290),6.29
2,MYH10 (lysine site: K1782) (UniProt P35580),1.76 (active)
3,UniProt P23352 (lysine site: K279),3.78
4,XRCC6 (lysine site: K317) (UniProt P12956),3.53
5,DSG2 (lysine site: K362) (UniProt Q14126),1.02 (active)
6,WNT5A (lysine site: K171) (UniProt P41221),3.57
7,AHNAK (lysine site: K326) (UniProt Q09666),1.7 (active)
8,UniProt P05787 (lysine site: K198),7.97
9,SERPINH1 (lysine site: K217) (UniProt P50454),1.17 (active)
10,NOTCH2 (lysine site: K693) (UniProt Q04721),1.5 (active)
11,FSCN1 (lysine site: K74) (UniProt Q16658),1.36 (active)
12,UniProt P26639 (lysine site: K694),1.36 (active)
13,SPTAN1 (lysine site: K2195) (UniProt Q13813),1.91 (active)
14,UniProt Q15149 (lysine site: K923),9.2
15,MSN (lysine site: K63) (UniProt P26038),1.1 (active)
16,PPIA (lysine site: K133) (UniProt P62937),2.46
17,ROBO1 (lysine site: K282) (UniProt Q9Y6N7),2.01
18,LRPAP1 (lysine site: K340) (UniProt P30533),1.47 (active)
19,PARK7 (lysine site: K148) (UniProt Q99497),3.31
20,SPTAN1 (lysine site: K1750) (UniProt Q13813),2.19
21,ST13 (lysine site: K230) (UniProt P50502),4.87
22,FKBP4 (lysine site: K354) (UniProt Q02790),1.51 (active)
23,GPC1 (lysine site: K277) (UniProt P35052),2.26
24,ITGAV (lysine site: K533) (UniProt P06756),1.58 (active)
25,PFN1 (lysine site: K54) (UniProt P07737),3.31
26,UniProt Q99623 (lysine site: K200),2.34

row,Target,lysine labeling ratio R10:1
1,UniProt O60462 (lysine site: K547),4.2
2,LRPAP1 (lysine site: K323) (UniProt P30533),2.24
3,GOT2 (lysine site: K73) (UniProt P00505),3.72
4,F2 (lysine site: K384) (UniProt P00734),4.42
5,ITGA6 (lysine site: K586) (UniProt P23229),12.8
6,UniProt Q9H336 (lysine site: K242),2.36
7,RPL3 (lysine site: K229) (UniProt P39023),1.36 (active)
8,UniProt Q5XKE5 (lysine site: K253),2.87
9,SPTAN1 (lysine site: K1274) (UniProt Q13813),3.51
10,PTPRF (lysine site: K612) (UniProt P10586),4.74
11,MYH9 (lysine site: K1219) (UniProt P35579),2.49
12,UniProt P62333 (lysine site: K298),1.53 (active)
13,RPL5 (lysine site: K197) (UniProt P46777),1.37 (active)
14,BST2 (lysine site: K126) (UniProt Q10589),4.11
15,HNRNPC (lysine site: K176) (UniProt P07910),3.1
16,EFNB2 (lysine site: K83) (UniProt P52799),2.34
17,RPL10A (lysine site: K212) (UniProt P62906),1.53 (active)
18,PGK1 (lysine site: K146) (UniProt P00558),1.57 (active)
19,ITGA5 (lysine site: K978) (UniProt P08648),4.71
20,HNRNPU (lysine site: K352) (UniProt Q00839),2.95
21,FAT4 (lysine site: K3828) (UniProt Q6V0I7),5.8
22,NPR3 (lysine site: K127) (UniProt P17342),4.43
23,UniProt Q9NYQ7 (lysine site: K2131),1.56 (active)
